From PubChem BioAssay (EPA / NIEHS)
Calls of active or inactive are those of the source. Rule for the calls: active = hit-call score of the fitted dose curve at least 0.9, where 1 is the maximum; inactive = score below 0.9.

Read-out: Glutathione S-Transferase (GSTA2), GSTA2 (gene 2939)
Experiment: LTEA_HepaRG_GSTA2: Life Technologies and Expression Analysis (LTEA) Assay for Glutathione S-Transferase (GSTA2) using HepaRG (AID 2283497)
Details: mRNA level, 48 h; actives raise or lower the signal
Protocol: LTEA_HepaRG is a cell based, multiplexed-readout assay that uses HepaRG, a human liver cell line, with measurements taken at 48 hours after chemical dosing on a 96-well plate.LTEA_HepaRG_GSTA2 is one of 102 assay component(s) measured in the LTEA HepaRG cell culture assay. It is a marker of Oxidative Stress.Data from the assay component LTEA_HepaRG_GSTA2 was analyzed into 1 endpoint. This assay endpoint, LTEA_HepaRG_GSTA2, was analyzed with bidirectional fitting relative to DMSO as the negative control and baseline of activity. Using a type of inducible reporter, measures of mRNA induction for gain or loss-of-signal activity can be used to understand regulation of transcription factor activity. To generalize the intended target to other relatable targets, this assay endpoint is annotated to the transferase intended target family, where the subfamily is alkyl and aryl transferase.
A total of 1060 chemcials from the ToxCast library were tested in eight-point concentration-response experiments. Cell culture and cytotoxicity assays were conducted at Thermo Fisher Scientific's Custom Services facility (Madison, WI). A single lot of human HepaRG cells (Thermo Fisher Scientific, Frederick, MD) was used for the cell culture experiments. 96-well format collagen type I coated plates of human HepaRG cells were prepared using established methods. Briefly, cryopreserved HepaRG cells were thawed, plated at a density of approximately 100,000 cells/well in HepaRG Thaw, Plate, and General Purpose media (HPRG770, Thermo Fisher Scientific), and incubated for 48 hours. 0.5% DMSO was selected as vehicle control to balance the requisite need of DMSO in HepaRG cultures to maintain differentiation (for example, baseline metabolism, proportions of hepatocytes vs. cholangiocytes), while enabling further hepatic receptor pathway activation (for example, PXR and CAR) in response to chemical exposure. 48 hours after plating, the culture medium was replaced with HepaRG Serum-Free Incudtion Media. Cells were exposed to each test chemical in duplicate and maintained in CO2 incubators for another 48 hours. Chemical plates were thawed to room temperature and 200x concentrations of treatment groups were prepared. 8-point conentration-reponse curves were made with the highest exposure at 100 uM, followed by half-log dilutions, all in 0.5% DMSO. Each test plate contained variouse controls, induction positive controls (1mM phenobarbital), cytotoxicity positive controls ([…] aflatoxin B1), vehicle controls (0.5% DMSO), and total lysis controls (0.5% DMSO). Cell morphology images were taken using an Essen IncuCyte FLR automated microscope, with six 96-well plates imaged in about 24 minutes. Images were captured and exported and JPEG files. Spent culture media was transfered to black-well plates for the LDH assay, and remaining media was sorted at -80 C for later use. Cells were treated with RLT buffer and frozen until shipped for gene expression analysis. Total RNA was isolated from the cell suspension in 75 uL of Buffer RLT (Qiagen, Germantown, MD 20874) by Quintiles/Expression Analysis (Durham, NC) using a custom isolation procedure. Total RNA from each plate well was transferred to a preamplification plate. Fluidigm's 96.96 Dynamic ArrayTM (Fluidigm, Amsterdam, the Netherlands) technology was used for gene expression analyses by quantitative reverse transcription polymerase chain reaction (qRT-PCR, performed by Quintiles/Expression Analysis, Durham, NC)89. Standard TaqManTM Assays (Applied Biosystems/ThermoFisher Scientific, Foster City, CA) were used to assess the expression of 93 genes selected based on their selectivity and sensitivity to important hepatic receptors known to be modulated by environmental chemicals; importance in human hepatocyte functionality; and hepatotoxicity. […]

SMILES	outcome	AC50
CCCCN(CCCC)SN(C)C(=O)Oc1cccc2c1OC(C)(C)C2	inactive	
Cc1ccc([N+](=O)[O-])cc1C	inactive	
c1ccc2c(c1)Nc1ccccc1S2	inactive	
ClC(Cl)c1ccccc1	inactive	
CCOP(=S)(Oc1ccc([N+](=O)[O-])cc1)c1ccccc1 (stereo not given)	inactive	
CCNc1nc(Cl)nc(NC(C)(C)C)n1	inactive	
Nc1ccc(Cl)cc1	inactive	
Cc1ccc(N)cc1N	inactive	
CC(Cc1ccc(OCC(=O)O)cc1)NCC(O)c1csc(C(F)(F)F)n1 (stereo not given)	inactive	
CCCCc1ccccc1	inactive	
c1ccc(OP(Oc2ccccc2)Oc2ccccc2)cc1	inactive	
CCOC(=O)c1ccccc1C(=O)OCC	inactive	
CCCCN(CCCC)N=O	inactive	
CC(C)(C)OOC(C)(C)C	inactive	
CC(C)(C)c1ccc(O)cc1	inactive	
[N-]=[N+]=[N-]		79.3 µM (active)
Cc1cccc(N)c1	inactive	
CCOS(=O)(=O)OCC	inactive	
CCC1(c2ccccc2)C(=O)N=C(O)NC1=O (stereo not given)	inactive	
CCN(CC)c1ccccc1	inactive	

SMILES	outcome	AC50
CCCCCCCc1ccc(O)cc1	inactive	
c1nc[nH]n1	inactive	
CSC(C)(C)C=NO	inactive	
O=P(Oc1ccccc1)(Oc1ccccc1)Oc1ccccc1	inactive	
CCOc1ccc(C(C)(C)COCc2cccc(Oc3ccccc3)c2)cc1	inactive	
O=[N+]([O-])c1ccc(Cl)c(Cl)c1	inactive	
O=C(O)C(Cl)Cl	inactive	
O=[N+]([O-])c1ccccc1	inactive	
Nc1ccc2ccccc2c1	inactive	
Nc1cc2c3c(c1)C(c1ccccc1)=N[C@@H](NC(=O)c1cccnc1)C(=O)N3CC2	inactive	
CN(C)C(=O)Cl	inactive	
CC(Cl)(Cl)C(=O)O	inactive	
CCC(C)(C)c1ccc(O)cc1	inactive	
O=P1(N(CCCl)CCCl)NCCCO1 (stereo not given)	inactive	
CCOP(=S)(OCC)SCSCC	inactive	
Cc1ccc(O)cc1C	inactive	
OCC1CO1 (stereo not given)	inactive	
CCCN(CCC)c1c([N+](=O)[O-])cc(C(C)C)cc1[N+](=O)[O-]	inactive	
c1cc2c3c(cccc3c1)CC2	inactive	
ClC1=C(Cl)C2(Cl)C3C(Cl)C(Cl)CC3C1(Cl)C2(Cl)Cl (stereo not given)	inactive	
